Screening results from PubChem BioAssay.
This is a sample that favours compounds with a hit; in the whole collection about 2.6% have one here.
Cruzain Triton – inhibitors of Trypanosoma cruzi cruzain with detergent | 200,000 tested, 0.43% active | purified cruzain, Z-FR-AMC fluorescence, 0.01% Triton | AID 1478 | Potency, µM, without a hit: max response, negative = inhibition, most hits filed as inhibitors;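 further: plate controls were neutral wells for no effect and buffer without enzyme for full effect; nearly all actives have a fitted effect of over 40% in size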
Target sequence (P25779 123-467 limits assumed): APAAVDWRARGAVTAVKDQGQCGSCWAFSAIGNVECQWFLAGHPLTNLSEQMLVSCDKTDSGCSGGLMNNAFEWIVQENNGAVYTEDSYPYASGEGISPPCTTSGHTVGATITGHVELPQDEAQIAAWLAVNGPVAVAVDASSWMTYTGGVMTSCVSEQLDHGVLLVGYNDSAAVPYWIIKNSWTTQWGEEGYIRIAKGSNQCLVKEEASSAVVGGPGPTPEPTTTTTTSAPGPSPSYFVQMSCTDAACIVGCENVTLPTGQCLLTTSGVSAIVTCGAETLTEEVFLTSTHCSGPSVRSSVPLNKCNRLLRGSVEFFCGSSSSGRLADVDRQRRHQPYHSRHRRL
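Cruzain (1.5 nM) preincubated 15 min at RT with compound in 100 mM sodium acetate pH 5.5, 5 mM DTT, 0.01% Triton X-100. Reaction started with 2 uM Z-FR-AMC; AMC fluorescence (ex 360/em 450 nm) change over 60 s gave rate.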
Cruzain noTriton – blocks cruzain activity in detergent-free assay. P25779. purified cruzain, Z-FR-AMC fluorescence, no detergent. Potency, µM, inactives show max response, negative = inhibition, usual class: inhibitors. 200,000 tested, 2.3% active;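 further: plate controls were enzyme without inhibitor for no effect and buffer without enzyme for full effect; nearly all actives have a fitted effect of over 40% in size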
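Detergent-free condition (0.00005% Triton X-100) in acetate buffer pH 5.5 with DTT. 1.5 nM enzyme and compound were pre-mixed 15 min, then 2 uM Z-FR-AMC substrate added; reaction progress from fluorescence change between first and third reads (60 s).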
Active calls of the source: *; ? = inconclusive. The call rests on the fitted dose curve; in most records, active means well fitted curve in the direction sought with a large enough effect; inconclusive means small, poorly fitted or top-dose-only effect, or another doubt; inactive means no such curve, though single readings can be large; an effect the other way counts as inactive or inconclusive. Potency means the concentration at half of the fitted maximal effect.

SMILES | Cruzain Triton | Cruzain noTriton
Cc1ccc(CSc2nc3c([nH]c4ccccc43)c(=O)n2C)cc1 | 2% | 11%
Cc1cc(O)c2c(-c3ccccc3)cc(=O)oc2c1 | -6% | 3%
Cc1ccc(OCc2nc(-c3ccc(C(=O)NCCc4ccc(Cl)cc4)cc3)oc2C)cc1 | -1% | 5%
NC1=NC(S)C2N=CN=C2N1 (configuration not stated) | -3% | -7%
COc1ccc(-c2nc3cc(C(C)C)ccc3o2)cc1NC(=O)c1ccccc1[N+](=O)[O-] | -2% | -12%
Cn1nnnc1SCCCNCc1cc(Cl)ccc1OCc1ccccc1F | -5% | -4%
N#CC1=C(N)N2C(=C(C#N)C1c1ccccc1)Sc1ccccc12 (configuration not stated) | -2% | 13µM*
CCc1ccc(NC(=O)c2cc3nc(-c4ccc(C)cc4)cc(C(F)(F)F)n3n2)cc1 | 0% | ?
COc1ccc(OCC(=O)Nc2ccc(O)c(-c3nc4ccccc4s3)c2)cc1 | -2% | 3%
Cc1c(C(=O)Nc2ccc(F)cc2)oc2ccc(S(=O)(=O)N3CCCCCC3)cc12 | 0% | 32µM*
COc1cccc(N2CCN(C(=O)Cn3ncc4c(=O)oc5ccccc5c43)CC2)c1 | 0% | 5%
O=C(c1cccs1)N(Cc1cccnc1)c1nc2ccc(F)cc2s1 | -2% | -1%
CCOc1ccc(C2C(C(N)=O)=C(C)Nc3nc(-c4ccc(OC)cc4)nn32)cc1 (configuration not stated) | -4% | 26%
COc1ccc(-c2nn(-c3ccccc3)cc2/C=N/NC(=O)c2ccc(Br)o2)cc1 | 0% | 25µM*
O=C(Nc1nnc(C2CC2)s1)c1ccc(Cl)c(S(=O)(=O)N2CCc3ccccc3C2)c1 | -5% | 25µM*
CCCCCCCCCCC(C)(C)C(=O)Nc1c(OC)cc(OC)cc1OC | -13% | ?
O=C(Nc1ccc2oc(-c3ccncc3)nc2c1)c1c(F)c(F)c(F)c(F)c1F | 3% | 10µM*
N#CCSc1nc2ccc(N3CCCCC3)cc2c(=O)n1Cc1ccccc1 | -1% | 25µM*
Cc1cc(/C=C2/C(=O)N(C)C(=S)N2C)c(C)n1C1CC1 | -9% | -21%
CCc1cccc(C)c1Nc1c(-c2ccccc2)nc2sccn12 | -12% | -3%
Cc1ccc(Nc2sc(C(=O)c3ccccc3)c(N)c2S(=O)(=O)c2ccccc2)cc1Cl | -5% | 4µM*
O=C(Nc1ccc(Cl)cc1Cl)c1cc(S(=O)(=O)N2CCc3ccccc32)ccc1F | 0% | 16%
O=C1NN(c2ccccc2)C(=O)/C1=C\c1cccc(OC(=O)c2cccs2)c1 | -16% | ?
COc1ccccc1/C=C/C(=C1/C(=O)N(c2ccccc2)N=C1C)c1ccc(C)cc1 | -4% | 25µM*
O=C(COC(=O)c1c2c(nc3ccccc13)/C(=C\c1cccs1)CCC2)Nc1ccccc1 | 0% | 10µM*
SMILES | Cruzain Triton | Cruzain noTriton
O=C(Nc1ccccc1)Nc1nnc(SCc2ccc(Cl)cc2)s1 | -1% | ?
CC(C)(C)c1ccc(CN(Cc2ccco2)c2cnc(S(C)(=O)=O)nc2C(=O)Nc2ccc(F)cc2)cc1 | -4% | 7.9µM*
CCN(CC)CCCC(C)n1c(-c2ccccc2)nc2c(NCCOC)nc(C)nc21 (configuration not stated) | 6% | -3%
CCN=C=NCCCN(C)C | 13% | 5%
COc1ccccc1Nc1nc(C)nc(N)c1S(=O)(=O)c1ccccc1 | -3% | -12%
Cc1ccc(-c2cc(C(=O)Nc3cc(C)ccc3C)[nH]n2)c(O)c1 | -1% | 13µM*
CCOc1ccccc1NC(=O)C1CCN(S(=O)(=O)c2ccc3[nH]c(=O)oc3c2)CC1 | -2% | -1%
CCC(C)C(=O)O[C@H]1C[C@@H](C)C=C2C=C[C@H](C)[C@H](CC[C@@H]3C[C@@H](O)CC(=O)O3)C21 (some centres not stated) | -4% | ?
CCCCNC(=O)NS(=O)(=O)c1ccc(C)cc1 | -1% | 8%
O=C(Nc1ccccc1)Nc1nnc(CSCc2ccccc2Cl)s1 | -3% | ?
CCc1ccc(S(=O)(=O)c2c(C(=O)c3ccccc3)cnc3ccc(CC)cc23)cc1 | -3% | ?
CC1CCc2nc(NC(=O)c3ccc(S(=O)(=O)N4CCCc5ccccc54)cc3)sc2C1 (configuration not stated) | -5% | 7.9µM*
Cc1ccccc1OC(=O)CSc1nnc(-c2ccc3c(c2)OCO3)o1 | -6% | 4%
c1csc(C2Nc3cccc4cccc(c34)N2)c1 | -8% | 7.9µM*
COc1ccc(C)cc1NC(=O)C(=O)NCCc1csc(-c2ccc(C)cc2)n1 | -2% | -11%
CCc1ccc(S(=O)(=O)Nc2cccc(-c3ccc(N4CCCCC4)nn3)c2)s1 | -3% | ?
CCOc1ccccc1NC(=O)COC(=O)C(CC(C)C)N1C(=O)C2CC=CCC2C1=O (configuration not stated) | -26% | 8%
O=C(CSc1nnc(C2CC2)n1Cc1ccccc1)c1cc2ccccc2o1 | -4% | 16µM*
Cc1ccc(CN2CCN(C3CCN(C(=O)OC(C)(C)C)CC3)C(=O)C2=O)cc1 | 0% | 15%
COc1cc2c(C#N)c(N3CCc4ccccc4C3)nc(N)c2c(N)n1 | -9% | 13µM*
CC(C)c1ccc(NC(=O)Cn2nnc(C(=O)NCc3ccc(Cl)cc3)c2N)cc1 | 0% | 7.9µM*
CSc1cccc(-c2nnc(NC(=O)c3ccc4c(c3)OCCO4)o2)c1 | 3% | -2%
Cc1ccc(NC(=O)C2CCN(S(=O)(=O)c3ccc4[nH]c5c(c4c3)CCCCC5)CC2)cc1 | 0% | 13µM*
O=C(CCCSc1nc2ccccc2[nH]1)Nc1nnc(-c2ccccc2)o1 | 2% | -1%
COc1ccc(NC(=O)Cn2c(=O)n(Cc3ccco3)c(=O)c3sc4ccccc4c32)c(OC)c1 | -3% | 3%
SMILES | Cruzain Triton | Cruzain noTriton
CN1CCC[C@@H]1c1cccnc1.O=C(O)c1ccccc1O.O=C([OH2+])c1ccccc1O.O=C([OH2+])c1ccccc1O.[Mn] | 1% | -1%
COc1cccc(CNC(=O)CSc2cc(C)[nH]c(=O)n2)c1 | 0% | ?
CCN(CC)C(=O)CSc1nnc([C@@H](N)Cc2ccccc2)o1 | 25µM* | 25µM*
COc1ccccc1CCn1c(=O)cnc2cncnc21 | 4% | 16%
CCn1c2ccccc2c2nnc(SCC(=O)c3ccccc3)nc21 | -3% | ?
O=C1N/C(=N\N=C\c2ccc3ncccc3c2)SC1Cc1ccc(SC(F)F)cc1 (configuration not stated) | 25µM* | 16µM*
Cc1cccc(NC(=O)CN2C(=O)N/C(=C/c3ccc(C)s3)C2=O)c1 | -4% | 4µM*
Cc1nc(NC(=O)c2ccccc2)sc1-c1csc(Nc2ccc(Cl)cc2Cl)n1 | 0% | 7.9µM*
CCN(CC)C(=O)N1CCn2c(nc3ccccc32)C1 | -1% | -1%
Cc1cccc(CCNC(=O)c2cc3c(s2)-c2c(C)cccc2OC3)c1 | ? | -27%
